# Test results taken from PMC11006913.
# Where a chain is given by its changes, count along the chain named.
# How the values were obtained:
# Assay in all cases: PBM; 200 nM protein, PBS
# Details in all cases: dsDNA, one strand shown
# VENTX [1] = biological target: T1, VENTX (Homo sapiens, UniProt O95231 78-163, R121Q)
# T1 sequence: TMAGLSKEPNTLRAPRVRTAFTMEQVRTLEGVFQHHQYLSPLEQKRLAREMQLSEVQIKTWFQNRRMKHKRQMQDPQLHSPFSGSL
# VENTX [2] = biological target: T2, VENTX (Homo sapiens, UniProt O95231 78-163, Y115F)
# T2 sequence: T1 sequence with Y38F, Q44R
# HOXA2 [3] = biological target: HOXA2 (Homo sapiens, UniProt O43364 129-215, R185T)
# HOXA2 (Homo sapiens, UniProt O43364 129-215, R185T), sequence (O43364 129-215 R185T): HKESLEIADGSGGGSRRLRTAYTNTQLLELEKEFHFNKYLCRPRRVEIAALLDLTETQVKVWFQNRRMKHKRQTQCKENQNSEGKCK
# HOXA2 [4] = biological target: HOXA2 (Homo sapiens, UniProt O43364 129-215, R185K)
# HOXA2 (Homo sapiens, UniProt O43364 129-215, R185K), sequence (O43364 129-215 R185K): as the sequence (O43364 129-215 R185T) above, with T57K counted along it
# HOXA2 [5] = biological target: HOXA2 (Homo sapiens, UniProt O43364 129-215, Y150S)
# HOXA2 (Homo sapiens, UniProt O43364 129-215, Y150S), sequence (O43364 129-215 Y150S): as the sequence (O43364 129-215 R185T) above, with Y22S, T57R counted along it
# HOXA2 [6] = biological target: HOXA2 (Homo sapiens, UniProt O43364 129-215)
# HOXA2 (Homo sapiens, UniProt O43364 129-215), sequence (O43364 129-215): as the sequence (O43364 129-215 R185T) above, with T57R counted along it
# PAX4 [7] = biological target: T3, PAX4 (Homo sapiens, UniProt O43316 9-242, R200K)
# T3 sequence: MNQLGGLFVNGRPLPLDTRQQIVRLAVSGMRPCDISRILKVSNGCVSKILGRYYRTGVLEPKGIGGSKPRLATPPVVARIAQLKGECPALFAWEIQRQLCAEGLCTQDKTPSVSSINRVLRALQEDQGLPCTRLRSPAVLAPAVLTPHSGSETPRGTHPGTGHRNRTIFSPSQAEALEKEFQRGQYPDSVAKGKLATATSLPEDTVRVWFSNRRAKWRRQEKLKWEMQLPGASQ
# PAX4 [8] = biological target: T4, PAX4 (Homo sapiens, UniProt O43316 9-242)
# T4 sequence: T3 sequence with K192R
# ALX3 [9] = biological target: ALX3 (Homo sapiens, UniProt O95076 139-225, N203Q)
# ALX3 (Homo sapiens, UniProt O95076 139-225, N203Q), sequence (O95076 139-225 N203Q): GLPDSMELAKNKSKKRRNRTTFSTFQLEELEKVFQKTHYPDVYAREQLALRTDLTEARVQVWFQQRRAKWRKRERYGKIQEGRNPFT
# PAX4 [10] = biological target: T5, PAX4 (Homo sapiens, UniProt O43316 9-242, R200Q)
# T5 sequence: T3 sequence with K192Q
# PAX4 [11] = biological target: T6, PAX4 (Homo sapiens, UniProt O43316 9-242, F177V)
# T6 sequence: T3 sequence with F169V, K192R
# ALX3 [12] = biological target: ALX3 (Homo sapiens, UniProt O95076 139-225)
# ALX3 (Homo sapiens, UniProt O95076 139-225), sequence (O95076 139-225): as the sequence (O95076 139-225 N203Q) above, with Q65N counted along it
# PAX4 [13] = biological target: T7, PAX4 (Homo sapiens, UniProt O43316 9-242, F177Y)
# T7 sequence: T3 sequence with F169Y, K192R
# ALX3 [14] = biological target: ALX3 (Homo sapiens, UniProt O95076 139-225, L168V)
# ALX3 (Homo sapiens, UniProt O95076 139-225, L168V), sequence (O95076 139-225 L168V): as the sequence (O95076 139-225 N203Q) above, with L30V, Q65N counted along it
# PAX4 [15] = biological target: T8, PAX4 (Homo sapiens, UniProt O43316 9-242, R227W)
# T8 sequence: T3 sequence with K192R, R219W
# ALX3 [16] = biological target: ALX3 (Homo sapiens, UniProt O95076 139-225, N203S)
# ALX3 (Homo sapiens, UniProt O95076 139-225, N203S), sequence (O95076 139-225 N203S): as the sequence (O95076 139-225 N203Q) above, with Q65S counted along it
# VAX1 = VAX1 (Homo sapiens, UniProt Q5SQQ9 86-172, T142I)
# VAX1, sequence (Q5SQQ9 86-172 T142I): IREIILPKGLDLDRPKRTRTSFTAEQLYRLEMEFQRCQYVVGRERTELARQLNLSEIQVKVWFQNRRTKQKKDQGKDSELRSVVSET
# MSX2 = MSX2 (Homo sapiens, UniProt P35548 130-214)
# MSX2, sequence (P35548 130-214): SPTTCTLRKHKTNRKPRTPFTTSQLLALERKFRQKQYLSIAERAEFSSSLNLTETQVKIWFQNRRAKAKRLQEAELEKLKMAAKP
# HOXA7 = HOXA7 (Homo sapiens, UniProt P31268 116-202)
# HOXA7, sequence (P31268 116-202): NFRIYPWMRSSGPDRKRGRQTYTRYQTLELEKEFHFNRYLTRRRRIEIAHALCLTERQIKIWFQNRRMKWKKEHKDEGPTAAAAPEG
sequence,measurement,setting,value
CCGCCCCC,binding signal,VENTX [1],"8.05 upbm affinity estimate (log intensity, higher = more binding, comparable within an allelic series)"
same,binding signal,VENTX [2],"7.95 upbm affinity estimate (log intensity, higher = more binding, comparable within an allelic series)"
same,binding signal,HOXA2 [3],"6.99 upbm affinity estimate (log intensity, higher = more binding, comparable within an allelic series)"
same,binding signal,HOXA2 [4],"9.92 upbm affinity estimate (log intensity, higher = more binding, comparable within an allelic series)"
same,binding signal,HOXA2 [5],"10.2 upbm affinity estimate (log intensity, higher = more binding, comparable within an allelic series)"
same,binding signal,HOXA2 [6],"6.94 upbm affinity estimate (log intensity, higher = more binding, comparable within an allelic series)"
AATTAACC,binding signal,PAX4 [7],"11.6 upbm affinity estimate (log intensity, higher = more binding, comparable within an allelic series)"
same,binding signal,PAX4 [8],"12.1 upbm affinity estimate (log intensity, higher = more binding, comparable within an allelic series)"
same,binding signal,ALX3 [9],"8.33 upbm affinity estimate (log intensity, higher = more binding, comparable within an allelic series)"
same,binding signal,PAX4 [10],"11.9 upbm affinity estimate (log intensity, higher = more binding, comparable within an allelic series)"
same,binding signal,PAX4 [11],"10.4 upbm affinity estimate (log intensity, higher = more binding, comparable within an allelic series)"
same,binding signal,ALX3 [12],"12.3 upbm affinity estimate (log intensity, higher = more binding, comparable within an allelic series)"
same,binding signal,PAX4 [13],"10.8 upbm affinity estimate (log intensity, higher = more binding, comparable within an allelic series)"
same,binding signal,ALX3 [14],"9.89 upbm affinity estimate (log intensity, higher = more binding, comparable within an allelic series)"
same,binding signal,PAX4 [15],"10.8 upbm affinity estimate (log intensity, higher = more binding, comparable within an allelic series)"
same,binding signal,ALX3 [16],"8.5 upbm affinity estimate (log intensity, higher = more binding, comparable within an allelic series)"
GCCGGCGA,binding signal,PAX4 [7],"9.18 upbm affinity estimate (log intensity, higher = more binding, comparable within an allelic series)"
same,binding signal,PAX4 [8],"9.12 upbm affinity estimate (log intensity, higher = more binding, comparable within an allelic series)"
same,binding signal,PAX4 [10],"9.11 upbm affinity estimate (log intensity, higher = more binding, comparable within an allelic series)"
same,binding signal,PAX4 [11],"9.13 upbm affinity estimate (log intensity, higher = more binding, comparable within an allelic series)"
same,binding signal,PAX4 [13],"9.03 upbm affinity estimate (log intensity, higher = more binding, comparable within an allelic series)"
same,binding signal,VAX1,"7.22 upbm affinity estimate (log intensity, higher = more binding, comparable within an allelic series)"
same,binding signal,PAX4 [15],"9.19 upbm affinity estimate (log intensity, higher = more binding, comparable within an allelic series)"
CCGAGGCC,binding signal,HOXA2 [3],"7.28 upbm affinity estimate (log intensity, higher = more binding, comparable within an allelic series)"
same,binding signal,HOXA2 [4],"10.4 upbm affinity estimate (log intensity, higher = more binding, comparable within an allelic series)"
same,binding signal,HOXA2 [5],"10.4 upbm affinity estimate (log intensity, higher = more binding, comparable within an allelic series)"
same,binding signal,HOXA2 [6],"7.27 upbm affinity estimate (log intensity, higher = more binding, comparable within an allelic series)"
GAACCCCC,binding signal,HOXA2 [3],"7.12 upbm affinity estimate (log intensity, higher = more binding, comparable within an allelic series)"
same,binding signal,HOXA2 [4],"10 upbm affinity estimate (log intensity, higher = more binding, comparable within an allelic series)"
same,binding signal,MSX2,"9.41 upbm affinity estimate (log intensity, higher = more binding, comparable within an allelic series)"
same,binding signal,HOXA2 [5],"10.3 upbm affinity estimate (log intensity, higher = more binding, comparable within an allelic series)"
same,binding signal,HOXA2 [6],"7.05 upbm affinity estimate (log intensity, higher = more binding, comparable within an allelic series)"
AATTATCG,binding signal,ALX3 [9],"8.39 upbm affinity estimate (log intensity, higher = more binding, comparable within an allelic series)"
same,binding signal,MSX2,"13.4 upbm affinity estimate (log intensity, higher = more binding, comparable within an allelic series)"
same,binding signal,ALX3 [12],"12.3 upbm affinity estimate (log intensity, higher = more binding, comparable within an allelic series)"
same,binding signal,ALX3 [14],"9.82 upbm affinity estimate (log intensity, higher = more binding, comparable within an allelic series)"
same,binding signal,ALX3 [16],"8.5 upbm affinity estimate (log intensity, higher = more binding, comparable within an allelic series)"
AATTATCA,binding signal,MSX2,"13.3 upbm affinity estimate (log intensity, higher = more binding, comparable within an allelic series)"
same,binding signal,PAX4 [13],"10.9 upbm affinity estimate (log intensity, higher = more binding, comparable within an allelic series)"
same,binding signal,ALX3 [14],"9.73 upbm affinity estimate (log intensity, higher = more binding, comparable within an allelic series)"
CTCTCCAG,binding signal,VAX1,"7.16 upbm affinity estimate (log intensity, higher = more binding, comparable within an allelic series)"
AGCTGCCT,binding signal,HOXA7,"8.26 upbm affinity estimate (log intensity, higher = more binding, comparable within an allelic series)"
CAGGCCGG,binding signal,HOXA2 [3],"7.05 upbm affinity estimate (log intensity, higher = more binding, comparable within an allelic series)"
same,binding signal,HOXA2 [4],"10.1 upbm affinity estimate (log intensity, higher = more binding, comparable within an allelic series)"
same,binding signal,HOXA2 [5],"10.3 upbm affinity estimate (log intensity, higher = more binding, comparable within an allelic series)"
same,binding signal,HOXA2 [6],"7.13 upbm affinity estimate (log intensity, higher = more binding, comparable within an allelic series)"
TAATTGTA,binding signal,ALX3 [9],"8.59 upbm affinity estimate (log intensity, higher = more binding, comparable within an allelic series)"
same,binding signal,PAX4 [11],"10.5 upbm affinity estimate (log intensity, higher = more binding, comparable within an allelic series)"
same,binding signal,MSX2,"13.6 upbm affinity estimate (log intensity, higher = more binding, comparable within an allelic series)"
same,binding signal,ALX3 [16],"8.7 upbm affinity estimate (log intensity, higher = more binding, comparable within an allelic series)"
AATTATCT,binding signal,PAX4 [7],"11.7 upbm affinity estimate (log intensity, higher = more binding, comparable within an allelic series)"
same,binding signal,PAX4 [8],"12.2 upbm affinity estimate (log intensity, higher = more binding, comparable within an allelic series)"
same,binding signal,ALX3 [9],"8.49 upbm affinity estimate (log intensity, higher = more binding, comparable within an allelic series)"
same,binding signal,PAX4 [10],"11.9 upbm affinity estimate (log intensity, higher = more binding, comparable within an allelic series)"
same,binding signal,PAX4 [11],"10.5 upbm affinity estimate (log intensity, higher = more binding, comparable within an allelic series)"
same,binding signal,MSX2,"13.5 upbm affinity estimate (log intensity, higher = more binding, comparable within an allelic series)"
same,binding signal,ALX3 [12],"12.4 upbm affinity estimate (log intensity, higher = more binding, comparable within an allelic series)"
same,binding signal,PAX4 [13],"11 upbm affinity estimate (log intensity, higher = more binding, comparable within an allelic series)"
same,binding signal,ALX3 [14],"9.85 upbm affinity estimate (log intensity, higher = more binding, comparable within an allelic series)"
same,binding signal,PAX4 [15],"10.9 upbm affinity estimate (log intensity, higher = more binding, comparable within an allelic series)"
same,binding signal,ALX3 [16],"8.6 upbm affinity estimate (log intensity, higher = more binding, comparable within an allelic series)"
